According to PubChem BioAssay:

Each compound was assayed on Human papillomavirus type 1a protein E7 (residues 44-93) (assay: HPV1a E7 fragment binders on microarrays, primary screen, biochemical, small-molecule microarray, residues 44-93, 635 nm fluorescence (AID 1108;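 also: E7 fragment applied at 1 µg/mL in TBST for 1 h at 4 C; score combines spot fluorescence with its signal to noise ratio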)). Conditions: small-molecule microarray binding, fluorescence 635 nm; higher = more signal.
Compound `COC(=O)c1c(CC[C@@H](CO)NC(=O)N[C@@H](Cc2ccccc2)Cn2cc(C3(O)CCCCC3)nn2)oc(C(C)=O)c1C(=O)OC` has a composite z-score of 1.28. Work on `Cc1ccc(S[C@]2(C(=O)NCc3ccccc3)CC(=O)N(Cc3ccccc3Cl)[C@@H]2c2ccc(CO)cc2I)cc1` yielded a composite z-score of -0.173. `COCCOC(=O)N1C(=O)[C@@]2(c3cc(C#Cc4ccc(OC)cc4)ccc31)[C@H](C(=O)N1CCN(c3ncccn3)CC1)[C@H]1C(=O)O[C@H](c3ccccc3)[C@H](c3ccccc3)N1[C@@H]2c1ccc(O)cc1` was tested, and the composite z-score was 0.519. With `CC(C)(C)OC(=O)CC[C@@]1(C(=O)NCCN2CCOCC2)N=C(c2ccc(OCCCO)cc2)O[C@@H]1c1ccccc1` the composite z-score was 0.925. `COCCOC(=O)N1C(=O)[C@@]2(c3cc(C#CC4(O)CCCCCC4)ccc31)[C@H](C(=O)N1CCCCCCC1)[C@H]1C(=O)O[C@H](c3ccccc3)[C@H](c3ccccc3)N1[C@@H]2c1ccccc1OCCO` gave a composite z-score of 1.42. In the case of `CC(C)c1ccc(NN2C(C(O)c3c(F)cccc3Cl)C=CC3C(=O)N(c4ccccc4)C(=O)C32)cc1` (configuration not stated), the composite z-score is reported as 1.23. For `O=C1OCC=C[C@H]2OC34C=CCN(c5ccc6ccccc6c5)C(=O)[C@H]3N(CCCO)C(=O)[C@@H]4[C@@H]12` (some centres not stated), the composite z-score was -0.522. `CCCCC(CC)C(O)C1C=CC2C(=O)N(c3ccccc3)C(=O)C2N1Nc1ccccc1` (configuration not stated) gave a composite z-score of 1.33. `O=C1C=CC(=O)[C@@H]2CC(COc3ccccc3)=C3[C@@H](CCc4ccccc4)OB(O)C[C@@H]3[C@H]12` gave a composite z-score of 0.23. Work on `NC(=O)NCC#Cc1ccc2c(c1)[C@]1(C(=O)N2)[C@H](C(=O)NC[C@H](O)c2ccccc2)[C@H]2C(=O)O[C@H](c3ccccc3)[C@H](c3ccccc3)N2[C@@H]1c1ccc(O)cc1` yielded a composite z-score of 1.38. `COC(=O)[C@@]1(Cc2ccccc2)[C@H]2c3cc(C(=O)N(C)C)n(Cc4c(-c5ccccc5)noc4C)c3C[C@H]2CN1C(=O)c1ccccc1` showed a composite z-score of 1.15. `[N-]=[N+]=Nc1ccccc1[C@H]1OC(c2ccc(OCCCO)cc2)=N[C@@]1(CCS(=O)(=O)c1ccccc1)C(=O)O` was tested, and the composite z-score was 0.447. Compound `COCCCNC(=O)[C@@]1(C)c2ccccc2C(=O)N(Cc2cc(C(F)(F)F)cc(C(F)(F)F)c2)[C@H]1c1ccc(CO)cc1` has a composite z-score of 1.32. With `CC(C)(C)N1CC=CC23O[C@@H]4C=CCOC(=O)[C@@H]4[C@H]2C(=O)N(CCCCCO)[C@@H]3C1=O` (some centres not stated) the composite z-score was -1.2. Compound `CC(C)N1C(=O)c2ccccc2[C@@H](C(=O)NCCCN(C)C)[C@@H]1c1ccc(CO)cc1` has a composite z-score of -1. Work on `COc1ccc(C(=O)Nc2cccc(CN3C(=O)[C@]4(O[C@H](CC(=O)N5CCC[C@H]5CO)[C@@H]([Si](C)(C)c5ccc(OC)cc5)[C@@H]4C)c4ccccc43)c2)cc1` yielded a composite z-score of 1.23. `O=C(CS)NCCCCCCNC(=O)[C@@H]1C[C@@H]2C(=O)N3CCC[C@H]3C(=O)N2[C@@H]1c1ccc(O)cc1` gave a composite z-score of 1.41. `C=C[C@@H](COC(C)=O)N(Cc1ccccc1[N+](=O)[O-])S(=O)(=O)c1ccc(Br)cc1` showed a composite z-score of 1.08. Work on `COc1cc2c(cc1O)C(C)N(Cc1cccc(OC(F)(F)F)c1)CC2` (configuration not stated) yielded a composite z-score of 1.37. `CC(C)N1C(=O)C[C@@](C(=O)NCc2ccccc2)(c2ccc([N+](=O)[O-])cc2)[C@H]1c1ccc(CO)cc1` gave a composite z-score of 1.37. Compound `CCCN1C(=O)[C@]2(COC(c3ccc(OCCCO)cc3)=N2)Cc2ccccc21` has a composite z-score of 0.147. In the case of `COC(=O)C(CC#Cc1ccc2c(c1)[C@]1(C(=O)N2)[C@H](c2ccc(OCCO)cc2)N2[C@H](c3ccccc3)[C@H](c3ccccc3)OC(=O)[C@H]2[C@@H]1C(=O)NC[C@H](O)c1ccccc1)C(=O)OC`, the composite z-score is reported as 1.17. With `O=C1C2C=CC(C(O)c3ccc(B(O)O)cc3)N(Nc3ccccc3)C2C(=O)N1c1ccccc1` (configuration not stated) the composite z-score was 0.0036. Work on `O=C1O[C@H](c2ccccc2)[C@H](c2ccccc2)N2[C@H]1[C@@H](C(=O)NC[C@H](O)c1ccccc1)[C@]1(C(=O)Nc3ccc(C#CCCO)cc31)[C@H]2c1ccc(O)cc1` yielded a composite z-score of -0.453. `O=C1O[C@@H](c2ccccc2)[C@@H](c2ccccc2)N2[C@@H](c3ccc(O)cc3)[C@]3(C(=O)Nc4ccc(C#CC5=CCCCC5)cc43)[C@@H](C(=O)O)[C@H]12` gave a composite z-score of 0.2. In the case of `CCOC(=O)C1=CCC(c2ccc(C#N)cc2)N(S(=O)(=O)c2ccc(C)cc2)C1` (configuration not stated), the composite z-score is reported as -0.437. For `CCN(CC)c1ccc(N2CC=CC34O[C@@H]5C=CCCOC(=O)C5[C@H]3C(=O)N(CCCCCO)[C@@H]4C2=O)cc1` (some centres not stated), the composite z-score was -0.668.
